Data: PubChem BioAssay AID686979 (National Center for Advancing Translational Sciences (NCATS), 2013)
The whole screen tested about 420,000 compounds, of which about 50,000 (12%) were called active. About 26% were inconclusive and are not listed. The sample holds actives, similar compounds and a random draw of the others, so the mix is not that of the screen. The call rests on the fitted dose curve; in most records, active means well fitted inhibition curve with a large enough effect; inconclusive means small, poorly fitted or top-dose-only effect; inactive means flat fitted curve, though single readings scatter. *1 amine or outer side, *2 acyl side, *3 side chain or, on linkers, in order; H or OH if unused. Where a SMILES comes first, the peptide text is derived from it. Bridges are numbered along the chain shown (N, C = ends). [ ]: non-standard residue; d: D form. The star is where a group is joined. X12 = NC1=N[C@@H]([C@H](N[*:1])C(=O)[*:2])C[C@H](O)N1; ΔAla(Z-3-ureido) = NC(=O)N/C=C(\N)C(=O)O; β3hOrn = NCCC[C@H](N)CC(=O)*; Dap = NC[C@H](N)C(=O)O
On the % scale 0 is the no-effect control and ±100 the full control effect; potency means the concentration at half of the fitted maximal effect.

Test: qHTS for Inhibitors of human tyrosyl-DNA phosphodiesterase 1 (TDP1): qHTS in cells in presence of CPT; further: nearly all actives have a fitted effect of over 55% in size
Conditions: chicken DT40 Tdp1-/-;hTDP1 cells + 20 nM CPT, ATP luminescence, 48 h; series mostly up to 46.2 µM; activity change, negative = growth inhibition: at the top concentration
In short: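 Chicken DT40 Tdp1-/- cells complemented with human TDP1, 400 cells/well, exposed to compounds plus 20 nM camptothecin for at least 48 h at 37 C; viability read as ATP content by CellTiter-Glo luminescence.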
With CCOC(=O)C(Sc1ncc(C#N)c(N)n1)C(C)C (stereo not given) the “activity change, negative = growth inhibition” value was -28% (inactive). In the case of CCCC(CNC(=O)COC(=O)C1=NNC(=O)CC1)c1ccc(Cl)cc1Cl (stereo not given), the “activity change, negative = growth inhibition” value is reported as 1.78% (inactive). For O=C(N/N=C\c1cccnc1)c1cc(-c2ccccc2)nc2c(Cl)cccc12, the Potency was 10.3 µM (active). With CC(=O)C(C)n1cnc2scc(-c3ccc(C)cc3)c2c1=O (stereo not given) the “activity change, negative = growth inhibition” value was -13.8% (inactive). With Cc1ccccc1NC(=O)NNC(=O)OC(C)(C)C the “activity change, negative = growth inhibition” value was 11.6% (inactive). For O=C(O)c1ccc(/C=N/NC(=O)c2ccc(Br)cc2)cc1, the “activity change, negative = growth inhibition” value was 0.528% (inactive). In the case of CN(Cc1ccccc1)c1ccc(/C=C/c2ccnc3ccccc23)cc1, the Potency is reported as 12.6 µM (active). For Cc1ccc(NC(=O)CSCC(=O)Nc2sccc2C#N)cc1, the “activity change, negative = growth inhibition” value was 2.86% (inactive). With CCCCN(C(=O)C(CCSC)N1C(=O)c2ccccc2C1=O)c1c(N)n(CCC)c(=O)[nH]c1=O (stereo not given) the “activity change, negative = growth inhibition” value was 13.1% (inactive). In the case of COc1ccc(OC)c(S(=O)(=O)Nc2c(C)nn(C)c2C)c1, the “activity change, negative = growth inhibition” value is reported as -1.71% (inactive). For Cc1ccc(NC(=O)COC(=O)CNC(=O)c2ccc(Cl)cc2Cl)cc1S(=O)(=O)N1CCOCC1, the “activity change, negative = growth inhibition” value was 16.6% (inactive). In the case of Cc1ccc2oc(C(=O)N3CCN(C)C[C@@H]3C(C)C)c(C)c2c1, the “activity change, negative = growth inhibition” value is reported as -28% (inactive). With CC(C)OC(=O)CN1C(=O)c2ccccc2C1=O the “activity change, negative = growth inhibition” value was -3.69% (inactive). In the case of Cc1cc(NC(=O)Nc2ccc(Cl)cc2)n(-c2ccccc2)n1, the “activity change, negative = growth inhibition” value is reported as 1.8% (inactive). In the case of CC(=O)Nc1ccc(S(=O)(=O)N2CCN(S(=O)(=O)c3cccs3)CC2)cc1, the “activity change, negative = growth inhibition” value is reported as 4.79% (inactive). With O=C1C=C(c2cccc(Br)c2)C[C@@H](c2ccc(F)cc2)C1 the “activity change, negative = growth inhibition” value was -29.7% (inactive). In the case of CCOc1ccc(-c2nnn(CC(=O)N3CCN(c4ccc(OC)cc4)CC3)n2)cc1OCC, the “activity change, negative = growth inhibition” value is reported as -12.9% (inactive). For COc1cccc(CN2CCNC(=O)C2CC(=O)N(C)CCc2ccccn2)c1 (stereo not given), the “activity change, negative = growth inhibition” value was 10.9% (inactive). With O=C(CC(NCc1cccnc1)C(=O)O)Nc1ccc(O)cc1 (stereo not given) the “activity change, negative = growth inhibition” value was 10.1% (inactive). With C/C(=N\NC(=O)c1ccc2ccccc2c1)c1cccnc1 the “activity change, negative = growth inhibition” value was 2.16% (inactive). For Cc1ccc(Cn2c(CNC(=O)Cc3cccc(C)c3)nc3cccnc32)cc1, the Potency was 13 µM (active). In the case of Cc1ccc(CCNC(=O)c2ccc(CS(=O)(=O)Cc3cccc(C)c3)o2)cc1, the Potency is reported as 23.1 µM (active). In the case of O=C(c1ccc(C(F)(F)F)cc1)N1CCC(c2nc(-c3ccc(S(=O)(=O)N4CCCC4)cc3)no2)CC1, the Potency is reported as 20.6 µM (active). With CN(C(=O)COC(=O)c1nc(Cl)ccc1Cl)C1CCS(=O)(=O)C1 (stereo not given) the “activity change, negative = growth inhibition” value was 4.88% (inactive). With O=C1Oc2ccccc2C(=O)/C1=C/c1ccccc1O the Potency was 5.8 µM (active). For CC1Cc2ccccc2N1CC(=O)Nc1ccc(S(N)(=O)=O)cc1 (stereo not given), the “activity change, negative = growth inhibition” value was -8.99% (inactive). With CCCN(CCC)CCNC(=O)c1ccc2c(c1)NC(=O)C(CS(=O)(=O)Cc1cccc(Br)c1)N2 (stereo not given) the “activity change, negative = growth inhibition” value was -21.3% (inactive). With CC(C)c1nnc(NC(=O)COC(=O)/C=C/c2ccc([N+](=O)[O-])cc2)s1 the “activity change, negative = growth inhibition” value was -4.05% (inactive). In the case of C=CCn1c(CCNC(=O)c2ccccc2F)nnc1SCC(=O)Nc1ccc(OC)cc1, the “activity change, negative = growth inhibition” value is reported as 9.16% (inactive). With O=C(O)c1cc(Cl)c(Cl)cc1C(=O)Nc1cccc2ncccc12 the “activity change, negative = growth inhibition” value was -2.42% (inactive). In the case of O=C1CCN(Cc2ccc([N+](=O)[O-])cc2)CCN1[C@H](CO)Cc1ccccc1, the “activity change, negative = growth inhibition” value is reported as -9.24% (inactive). For CC(C)(C)NC(=O)NC(=O)COC(=O)CCC1CCCCC1, the “activity change, negative = growth inhibition” value was -24.2% (inactive). In the case of Clc1ccc(Nc2ncnc3c2nnn3Cc2ccccc2)cc1, the “activity change, negative = growth inhibition” value is reported as -12.7% (inactive). For Cc1cccc(C)c1NC(=O)COC(=O)c1ccccc1O, the “activity change, negative = growth inhibition” value was -1.8% (inactive). For CC1CN(C(=O)c2cc(COc3c(F)cccc3F)on2)CCN1C (stereo not given), the “activity change, negative = growth inhibition” value was -11.5% (inactive). In the case of O=c1[nH]c(N2CCOCC2)nc2ccccc12, the “activity change, negative = growth inhibition” value is reported as -13% (inactive). In the case of C=CCNC(=O)COC(=O)CNC(=O)c1cc(Cl)cc([N+](=O)[O-])c1, the “activity change, negative = growth inhibition” value is reported as -4.44% (inactive). In the case of CN1CCN(S(=O)(=O)c2ccc(NC(=S)NC(=O)C3CC3)cc2)CC1, the “activity change, negative = growth inhibition” value is reported as -0.132% (inactive). In the case of Cn1c(=O)c(=O)n(C)c2cc(S(=O)(=O)CCC(=O)N3CCCCC3)ccc21, the “activity change, negative = growth inhibition” value is reported as -16.2% (inactive). For COc1ccc2ncc3c(-c4ccc(C)c(C)c4)nn(CC(=O)NC4CCCC4)c3c2c1, the Potency was 5.17 µM (active). In the case of CC1CCCCC1NC(=O)CSc1nnc(-c2ccncc2)n1CCCN(C)C (stereo not given), the “activity change, negative = growth inhibition” value is reported as 10.5% (inactive). For CN(Cc1ccco1)S(=O)(=O)c1nnc(NC(=O)c2ccccc2)s1, the “activity change, negative = growth inhibition” value was -19.4% (inactive). With COc1ccc(C/C(C)=N/NC(=O)c2cc(C)oc2C)cc1 the “activity change, negative = growth inhibition” value was 0.402% (inactive). In the case of O/N=C(\C[n+]1ccccc1)c1ccc(Br)cc1, the “activity change, negative = growth inhibition” value is reported as -2.78% (inactive). For NNc1cccc(C=Cc2ccccc2)cc1=O, the Potency was 2.06 µM (active). In the case of NC(=O)c1cc2ccccc2o/c1=N/NC(=O)c1cccc(F)c1, the “activity change, negative = growth inhibition” value is reported as -23.1% (inactive). With Cc1nn(-c2ccccc2)c2c1C(c1ccc(F)cc1)C(C#N)=C(N)O2 (stereo not given) the “activity change, negative = growth inhibition” value was -22% (inactive). For COCCNC(=O)c1ccc2nc(Cc3ccc(OC)c(OC)c3)oc2c1, the “activity change, negative = growth inhibition” value was -0.805% (inactive). With CC(=O)c1ccc(OC(=O)N2CCOCC2)cc1 the “activity change, negative = growth inhibition” value was -5.46% (inactive). For COCCNC(=O)c1ccc2c(c1)N=C(C)c1cc(C)ccc1S2, the Potency was 0.517 µM (active). With CNC(=O)/C(C#N)=C/c1c(F)cccc1Cl the Potency was 11.6 µM (active). With C/C(=N\NC(=O)CSc1nc2ccccc2c(=O)n1-c1ccccc1C)c1cccs1 the Potency was 23.1 µM (active). For COC(=O)c1ccc(NC(=O)c2cc3c(CO)cnc(C)c3oc2=Nc2cccc(C(N)=O)c2)cc1, the “activity change, negative = growth inhibition” value was 1.92% (inactive). With C[C@H](CO)N1C[C@H](C)[C@@H](CN(C)S(=O)(=O)c2ccc(F)cc2)Oc2c(NC(=O)Nc3ccccc3)cccc2C1=O the “activity change, negative = growth inhibition” value was -28.6% (inactive). In the case of O=C(Nc1cccc(Cl)c1)C1CCCN(c2cnccn2)C1 (stereo not given), the “activity change, negative = growth inhibition” value is reported as -16.5% (inactive). For Cc1ccc(NC2CCCN(C(=O)CCC3(C)CC3)C2)cc1C (stereo not given), the “activity change, negative = growth inhibition” value was -24.4% (inactive). For COc1cccc(CNCCc2c[nH]c3ccccc23)c1OCc1ccccc1F, the Potency was 10.3 µM (active). For CC(C(=O)NC1CCS(=O)(=O)C1)N1C(=O)/C(=C/c2ccc(Cl)cc2)SC1=S (stereo not given), the “activity change, negative = growth inhibition” value was -27.2% (inactive). With CC(=O)c1cccc(NC(=O)C2CCCN(S(=O)(=O)c3cccc4nonc34)C2)c1 (stereo not given) the “activity change, negative = growth inhibition” value was -20.4% (inactive). With COc1ccc(C(=O)NCc2nnc(SCC(=O)Nc3cccc(OC)c3)o2)cc1 the “activity change, negative = growth inhibition” value was 16.7% (inactive). In the case of Cc1cc(C)c(C(=O)CSc2nc(C)cc(=O)[nH]2)c(C)c1, the “activity change, negative = growth inhibition” value is reported as -9.01% (inactive). With COc1ccc(S(=O)(=O)N(CC(=O)N/N=C/c2ccc(C(=O)O)cc2)Cc2ccccc2)cc1OC the “activity change, negative = growth inhibition” value was -0.989% (inactive). In the case of CCOC(=O)N1CCC(NC(=O)C(NS(=O)(=O)c2ccc3c(c2)CCN3C(=O)CC)C(C)C)CC1 (stereo not given), the “activity change, negative = growth inhibition” value is reported as -1.88% (inactive). In the case of NCCC[C@H](N)CC(=O)N[C@H]1CNC(=O)[C@H]([C@H]2C[C@H](O)NC(N)=N2)NC(=O)/C(=C/NC(N)=O)NC(=O)[C@H](CO)NC(=O)[C@H](CO)NC1=O (β3hOrn-[Dap]SS[ΔAla(Z-3-ureido)][X12]; lactam 1-C), the “activity change, negative = growth inhibition” value is reported as -9.6% (inactive). With CN(C)S(=O)(=O)c1ccc(C(=O)NCCN=C2NS(=O)(=O)c3ccccc32)cc1 the “activity change, negative = growth inhibition” value was -3.6% (inactive).
